{
  "source": "PubChem BioAssay AID1662",
  "about": "(Broad Institute, 2009)",
  "note": "Out of some 300,000 compounds screened, about 4,000 (1.3%) were called active. This is one part of a sample in which actives are shown more often than they occur.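 Rule for the calls: active = mean replicate score, as percent of positive control median, at least 50; inconclusive = mean below 50 but one replicate at or above 50; inactive = mean and every replicate below 50.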",
  "data": [
    {"assay": "kanamycin survival loss of SKKanGAS strain – BacTiter-Glo luminescence, streptokinase expression inhibitor project, primary screen (AID 1662);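 note: strain carries kanamycin resistance gene driven by streptokinase promoter and grows in 40 µg/ml kanamycin; loss of luminescence reflects streptokinase promoter inhibition or plain growth inhibition; 0% = median of DMSO wells and 100% = positive control at its reference dose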", "conditions": "S. pyogenes SKKanGAS, kanamycin growth, 6 h, at 7.5 µM, active compounds read high", "values": [
      {"smiles": "CCCCCn1c(=O)c(C(=O)NCc2ccccc2)c(O)c2ccccc21", "inhibition": "86% (active)"},
      {"smiles": "O=[N+]([O-])c1ccc(C2C3C(c4ccccc4)=NC4(CCCCC4)N32)cc1", "note": "(stereo not given)", "inhibition": "4.96% (inactive)"},
      {"smiles": "CCCCCCCCCCCCn1ccc(=N)cc1", "inhibition": "93.3% (active)"},
      {"smiles": "CCOP(=S)(OCC)SCOC(=O)NCC(=O)OC", "inhibition": "3.28% (inactive)"},
      {"smiles": "Cc1cccc(NC(=O)OC2CN3CCC2CC3)c1", "note": "(stereo not given)", "inhibition": "0.418% (inactive)"},
      {"smiles": "CCCCCn1c(=O)c(C(=O)NCc2ccccn2)c(O)c2ccccc21", "inhibition": "6.78% (inactive)"},
      {"smiles": "COC(=O)C1=C(c2cc3ccccc3o2)C[C@@H]2CC[C@H]1N2C(=O)NC1CCCCC1", "inhibition": "7.09% (inactive)"},
      {"smiles": "CC1(C)C(c2ccccc2)=NC(c2cccnc2)=[N+]1[O-]", "inhibition": "-22% (inactive)"},
      {"smiles": "COC(=O)N(c1ccc(OC)cc1)P1(=S)OCCC(C)O1", "note": "(stereo not given)", "inhibition": "-2.38% (inactive)"},
      {"smiles": "COc1ccccc1OC(=O)c1ccc(C)c(S(=O)(=O)N2CCOCC2)c1", "inhibition": "3.63% (inactive)"},
      {"smiles": "O=C(Cc1ccccc1)N1CCN(C2CCCCCC2)CC1", "inhibition": "4.36% (inactive)"},
      {"smiles": "O=C(N/N=C/c1c(O)n(Cc2ccccc2)c(=O)[nH]c1=O)c1ccccc1", "inhibition": "56.7% (active)"},
      {"smiles": "CCCCn1c(=O)c(C(=O)Nc2ccccc2Cl)c(O)c2ccccc21", "inhibition": "-1.86% (inactive)"},
      {"smiles": "O=c1[nH]c(=O)n(Cc2ccccc2)c(O)c1/C=N/Nc1c(F)c(F)c(F)c(F)c1F", "inhibition": "6.55% (inactive)"},
      {"smiles": "O=C(N/N=C/c1c(O)n(C2CC2)c(=S)[nH]c1=O)c1ccccc1", "inhibition": "-1.33% (inactive)"}
    ]}
  ]
}
